# Compound activity: PubChem BioAssay, The Scripps Research Institute Molecular Screening Center
# CHO-K1 Ca ag – M1 agonist counterscreen hit in parental CHO-K1 cells. activation, % at 3 µM. Fluo-8 calcium fluorescence; scaled to maximal ATP response, vehicle zero. 0.48% of 360,000 active; in the data active means activation above about 15%;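 further: untransfected CHO-K1 host cells lacking M1 receptor as counterscreen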
# M1 ag – activates human CHRM1 receptor; activation, % at 3 µM; CHO-K1 hM1, Fluo-8 calcium fluorescence, agonist mode; 0% DMSO, 100% acetylcholine EC100; P11229; 0.33% of 360,000 active;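 active means activation above the run's mean compound activation plus 3 SD, cut at about 16% in these data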;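 further: peak over basal fluorescence ratio within a 140 s kinetic read after compound addition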
# Target sequence (P11229 whole entry, looked up): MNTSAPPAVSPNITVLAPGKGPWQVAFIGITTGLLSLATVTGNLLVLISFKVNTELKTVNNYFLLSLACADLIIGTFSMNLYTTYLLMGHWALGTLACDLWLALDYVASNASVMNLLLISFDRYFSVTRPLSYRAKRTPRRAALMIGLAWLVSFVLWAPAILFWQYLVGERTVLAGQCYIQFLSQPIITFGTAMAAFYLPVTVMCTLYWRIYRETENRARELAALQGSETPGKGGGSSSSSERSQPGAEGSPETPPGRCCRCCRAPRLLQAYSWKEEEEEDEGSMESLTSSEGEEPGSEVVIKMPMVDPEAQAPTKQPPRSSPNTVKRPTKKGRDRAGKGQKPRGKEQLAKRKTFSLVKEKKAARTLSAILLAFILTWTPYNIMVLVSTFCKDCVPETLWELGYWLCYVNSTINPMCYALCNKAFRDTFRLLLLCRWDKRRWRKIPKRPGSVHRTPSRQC
# CHRM1 PAM – human CHRM1 positive allosteric modulation; P11229; CHO-K1 hM1, Fluo-8 calcium fluorescence, ACh EC20; 0% = ACh EC20, 100% = maximal ACh; activation, % at 3 µM; 0.088% of 360,000 active; in the data active means activation above about 19%, passing the limit was not always enough
# CHO-K1 Ca PAM – counter-screen for M1 PAMs: effect in parental CHO-K1 cells | ATP EC20, Fluo-8 calcium fluorescence; 0% at ATP EC20, 100% at ATP max | activation, % at 3 µM | 0.02% of 360,000 active;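 active means activation above the run cutoff, the mean activation of all test compounds plus 3 SD, cut at about 40% in these data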;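 further: peak over basal fluorescence ratio in a 140 s read after ATP addition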
# M1 antag – human CHRM1 antagonism; CHO-K1 hM1, Fluo-8 calcium fluorescence, ACh EC80 antagonist; P11229; 1.3% of 360,000 active; inhibition, % at 3 µM; AID 588852;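 active means percent inhibition above its own plate's cutoff, namely the mean of that plate's compound wells plus 3 SD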;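 further: peak over basal fluorescence ratio during 140 s after agonist addition; 0% = ACh EC80 plus DMSO and 100% = DMSO alone without agonist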
# CHO-K1 Ca antag – counter-screen for M1 antagonists: effect in parental CHO-K1 cells. 0.6% of 360,000 active. inhibition, % at 3 µM. ATP-induced calcium, Fluo-8 fluorescence. AID 602250;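 active means inhibition above a per-plate cutoff, the plate's mean sample inhibition plus 3 SD, cut at about 24% in these data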;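 further: 0% = DMSO plus EC80 ATP and 100% = DMSO alone without ATP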
# Numbers without * were called inactive. Sampled rows, rich in hits. Any-hit rate of the full collection: about 2.3%.
SMILES,CHO-K1 Ca ag,M1 ag,CHRM1 PAM,CHO-K1 Ca PAM,M1 antag,CHO-K1 Ca antag
COc1ccccc1CNC(=O)c1n[nH]c2ccccc12,17*,2,8,9,-13,8
Nc1ccc(S(=O)(=O)N2CCCC2)cc1,1,-5,2,14,-6,-3
Cc1ccc2c(c1)c(C)c(C)n2CC(O)CN1CCCCC1C (stereo not drawn),0,-12,-3,-4,-1,1
CC(=O)Nc1ccc(-n2c(=O)c3ccccc3c3ccccc3c2=O)cc1,0,-1,5,0,-6,-14
Cc1cc(C)c(S(=O)(=O)NC2CCN(Cc3ccccc3)CC2)c(C)c1,1,-5,2,13,-3,-10
COc1ccccc1NC(=O)CN1CCN(C2c3ccccc3-c3ccccc32)CC1,4,6,0,48*,4,-28
COc1cccc(N2C(=O)C3CCCN3C2c2cccs2)c1 (stereo not drawn),0,18*,7,26,-6,-12
COC(=O)C1(c2ccccc2)NC(c2ccc(O)cc2)C2C(=O)N(c3ccc4c(c3)OCO4)C(=O)C21 (stereo not drawn),1,1,5,15,-14,-14
COc1ccccc1NNC(=O)c1cccnc1Oc1ccccc1,1,-1,6,2,-15,-16
CC(C)CNc1ncnc2c1ncn2[C@H]1CN(Cc2ccc(-c3ccccc3)cc2)C[C@@H](CO)O1,11,3,-9,-9,28*,10
CC(C)c1ccc(NC(=O)CSc2n[nH]c(=O)n2-c2ccc3c(c2)OCCO3)cc1,1,-4,7,-1,1,-2
COc1ccc(OC)c(/C=C2/Sc3ccccc3C2=O)c1,38*,25*,-14,-6,31,35*
COC(=O)C1CCN(C(=O)COC(=O)c2cc(-c3cccs3)nn2-c2ccccc2)CC1,1,-8,-15,-22,16,1
OC(CNCC(c1ccc(Cl)cc1Cl)c1c[nH]c2ccccc12)c1ccccc1 (stereo not drawn),16*,-2,9,15,-3,2
Cc1nc2sc(C(c3ccccc3)N3CCN(CCO)CC3)c(O)n2n1 (stereo not drawn),0,-4,-8,-5,16,31*
CCCCNC(=O)c1ccc2nc(CC)c(N(CCC(C)C)CCN(C)C)n2c1,1,22*,1,8,-12,1
O=C(c1cc(C2CC2)nn1-c1ccccc1)N1CCN(c2ccccc2O)CC1,2,-2,0,7,5,-6
OCCCCNCc1ccc(OCc2ccc(Cl)cc2Cl)cc1,11,-7,-27,14,35*,-27
COc1ccc(Br)cc1/C=N/n1c(-c2ccccc2)n[nH]c1=S,0,-3,9,-22,-12,12
CNC(=O)COc1ccc(Nc2nnc(-c3ccc(C)c(S(N)(=O)=O)c3)c3ccccc23)cc1,0,45*,-20,-2,14,-4
Fc1ccc2c(c1)Sc1ccc(Cl)cc1CC2N1CCN(CCC2OCCO2)CC1 (stereo not drawn),1,-7,-26,15,75*,-11
CC1Cc2ccccc2N1C(=O)CSc1nc2c(c(=O)n(C)c(=O)n2C)n1Cc1ccccc1 (stereo not drawn),5,-3,-18,6,41*,1
CN1CCN(c2ncnc3c2ncn3[C@H]2CN(Cc3ccc(F)cc3)C[C@@H](CO)O2)CC1,0,-3,-9,-13,22,25*
Cc1ccc(NS(=O)(=O)c2cccc(C(=O)NCC(c3ccco3)N3CCCC3)c2)cc1 (stereo not drawn),2,-3,10,-14,-9,-1
O=C(NCC1CCCO1)C1CCN(C2CCN(C(=O)CC3CCCC3)CC2)CC1 (stereo not drawn),0,-13,6,-19,9,27*
SMILES,CHO-K1 Ca ag,M1 ag,CHRM1 PAM,CHO-K1 Ca PAM,M1 antag,CHO-K1 Ca antag
Cc1cc(OC(=O)c2c(Cl)cc(Cl)cc2Cl)nc(C)n1,0,-4,24*,22,-17,-21
Fc1ccc2[nH]c3c(NCc4ccccc4)ncnc3c2c1,19*,2,-4,-23,23,34*
O=C1CSC2(C(=O)N3CCCc4cccc2c43)N1c1cccc(C(F)(F)F)c1 (stereo not drawn),0,-8,-22,12,89*,-8
COc1cccc(CN(C)C(=O)c2cc(-c3cccs3)nc3ccccc23)c1,6,0,-16,5,54*,27*
Cc1ccc(Nc2nc(-c3c(C)nc4ccccn34)cs2)cc1,4,-5,-11,-8,23*,5
O=C(Nc1cc(=O)c2ccccc2o1)N1CCOCC1,3,1,-14,3,31*,10
Cc1occc1C(=O)N1CCCC(CCC(=O)NCc2ccc(F)c(F)c2)C1 (stereo not drawn),1,-6,11,11,-6,-13
Cc1cc(S(=O)(=O)NC(C)c2nnc3ccccn23)ccc1Br (stereo not drawn),0,-2,-1,1,13,9
CCc1ccc(NC(=O)Nc2ccc3c(c2)N(C)C(=O)CS3)cc1,11,1,-23,6,28,16
COc1ccc(N(CC(=O)NCc2cccnc2)S(=O)(=O)c2ccccc2)c(OC)c1,4,-9,0,12,-1,-19
CCC1(c2ccccc2)NC(=O)N(CC(=O)Nc2ccccc2N2CCCC2)C1=O (stereo not drawn),5,13,10,-8,-14,10
CC1(C(=O)NS(=O)(=O)c2ccccc2Cl)CCN1C(=O)Cc1ccccc1Cl (stereo not drawn),1,0,3,10,-8,-8
O=C(O)c1ccccc1C(=O)Nc1ccc(Br)c(C(F)(F)F)c1,1,-3,4,6,2,-4
CC(C)NCc1cc(Br)ccc1OCc1ccccc1,3,34*,-17,16,29,-8
COc1cccc(-c2c(C(=O)N/N=C(\C)c3ccco3)nnn2-c2nonc2N)c1,6,7,-6,-20,18,14
CSCCC(=O)N1CCCC(N(C)CCc2ccccc2)C1 (stereo not drawn),0,-10,1,-6,8,10
COC(=O)[C@@H](Cc1c[nH]c2ccccc12)NC(=O)c1ccc2c(c1)OCO2,23*,2,1,-5,2,16
Cc1cccnc1CN1CCN(C(=O)c2cc(COc3ccc4ncccc4c3)on2)CC1,15,-3,-4,4,18,18
Cc1ccc(-c2csc(N3CCC(NS(=O)(=O)c4ccc5c(c4)OCCO5)CC3)n2)cc1,7,3,-9,13,19*,18
CCOc1ccc(N2CC(C(=O)Nc3nnc(CC)s3)CC2=O)cc1 (stereo not drawn),-1,-4,28*,17,1,-4
CC1CCN(c2ccc3c(c2)S(=O)(=O)c2cccc(C(=O)NC4CCCCC4)c2C3=O)CC1,2,-7,-11,-3,11,-7
O=C(NNC(=O)C1CC1)c1ccccc1[N+](=O)[O-],5,4,3,11,-4,-1
